High-throughput results from PubChem.
The list is not random: actives were taken first. Their share in the collection is about 19%.
IL1B secr inh = qHTS for Inhibitors of Inflammasome Signaling: IL-1-beta AlphaLISA Primary Screen. THP-1 LPS/ATP IL-1B secretion, AlphaLISA, 16 h; hits give low values. activity change, % at 57.5 µM. 360,000 compounds, 4.7% hits; in the data active means activity change below about -50%; inconclusive means mostly about -30% to -49%
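THP-1 cells pretreated 1 hr with compounds (up to 57.5 uM final), then stimulated with LPS (250 ng/mL final) plus ATP (1.25 mM final); secreted IL-1B measured by AlphaLISA after 16 hr, decreased signal indicating inhibition.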
HT1080-NT tox = qHTS for induction of synthetic lethality in tumor cells producing 2HG: qHTS for the HT-1080-NT fibrosarcoma cell line | AID 686970, 2013 | Potency, µM (highest dose often 46.1 µM), inactives show at the highest dose activity, negative = less viability, most hits filed as cytotoxic | 360,000 compounds, 1.6% hits | HT-1080-NT fibrosarcoma viability, CellTiter-Glo ATP luminescence, 48 h;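 further: NT is the 2HG producing partner of a matched IDH1 knockdown line; potency means the concentration at half of the fitted maximal effect; 0% = DMSO-treated cells and -100% = media-only wells without cells; nearly all actives have a fitted effect of over 55% in size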
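Viability by CellTiter-Glo luminescence after 48 h compound exposure at 37C of HT-1080-NT cells (750/well, RPMI, 5% FBS). % activity scaled between DMSO wells and medium-only wells, then curve-fitted and categorized by curve class.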
DT40 TDP1 CPT = qHTS for Inhibitors of human tyrosyl-DNA phosphodiesterase 1 (TDP1): qHTS in cells in presence of CPT; AID 686979, 2013; Potency, µM (highest dose often 46.2 µM), for the others: top-dose activity change, negative = growth inhibition, hits mostly inhibitors; chicken DT40 Tdp1-/-;hTDP1 cells + 20 nM CPT, ATP luminescence, 48 h; 420,000 compounds, 12% hits; further: potency means the concentration at half of the fitted maximal effect; nearly all actives have a fitted effect of over 55% in size
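Chicken DT40 Tdp1-/- cells stably complemented with human TDP1 were seeded at 400 cells/well in medium containing 20 nM camptothecin, exposed to pin-transferred compounds, and grown at 37 °C for at least 48 hr. Viability was read as ATP luminescence.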
TDP1 cell noCPT = qHTS for Inhibitors of human tyrosyl-DNA phosphodiesterase 1 (TDP1): qHTS in cells in absence of CPT; DT40 Tdp1-/- hTDP1 cells, no CPT, ATP luminescence, 48 h; Potency, µM (top dose mostly 46.2 µM), for the others: at the highest dose activity change, negative = growth inhibition, actives largely listed as inhibitors; 420,000 compounds, 15% hits; further: potency means the concentration at half of the fitted maximal effect; nearly all actives have a fitted effect of over 55% in size
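Cells were dispensed at 400 per well, compounds added by pin tool, plates incubated ≥48 hr at 37 °C, then CellTiter-Glo added for 30 min at room temperature before luminescence reading. Line: DT40 Tdp1-/- complemented with hTDP1; camptothecin omitted.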
HT1080 IDH1KD tx = qHTS for induction of synthetic lethality in tumor cells producing 2HG: qHTS for the HT-1080-IDH1KD cell line; HT-1080 IDH1 knockdown viability, ATP luminescence, 48 h; Potency, µM (doses to about 46.1 µM), without a hit: top-dose activity, negative = toxicity, actives largely listed as cytotoxic; 360,000 compounds, 2% hits;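 further: potency means the concentration at half of the fitted maximal effect; 0% = DMSO wells and -100% = cell-free medium wells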
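Using the IDH1-knockdown HT-1080 line run in the same batch and compound series as the NT line, viability after 48 h at 37 °C was determined by CellTiter-Glo luminescence and expressed as % activity.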
* = called active by the depositor; u = inconclusive; x = no result given; [ ] = dose if it differs, or a comment. Unless noted, the call rests on the fitted dose curve; in most records, active means well fitted curve in the direction sought with a large enough effect; inconclusive means small, poorly fitted or top-dose-only effect, or another doubt; inactive means no such curve, though single readings can be large; an effect the other way counts as inactive or inconclusive. Unless noted, on the % scale 0 is the no-effect control and ±100 the full control effect.

SMILES	IL1B secr inh	HT1080-NT tox	DT40 TDP1 CPT	TDP1 cell noCPT	HT1080 IDH1KD tx
COC(=O)c1c(NC(=O)c2nc3ccccc3s2)sc2c1CCN(C(C)=O)C2	u	9.0%	7.31µM*	6.51µM*	-3.5%
COc1cccc(-c2cc(=O)c3cc(NC(=O)c4ccccc4)ccc3[nH]2)c1	170.4	3.66µM*	4.61µM*	4.11µM*	3.66µM*
O=C(CCc1nc(-c2ccccc2F)no1)NC1CCCCCC1	20.3	0.6%	u	29.1µM*	4.7%[9.24 µM]
COC(=O)c1c(NC(=O)COC(=O)[C@@H](NS(=O)(=O)c2ccc(C)cc2)C(C)C)sc2c1CCC2	-28.9	-3.1%	u	23.1µM*	-1.6%
COc1ccccc1Nc1ncnc2c1cnn2-c1cccc(C)c1	-6.6	-0.3%	u	u	-9.1%
Nc1c(N=Nc2ccccc2F)c(=O)[nH]n1-c1ccccc1	-11.5	-13.6%	3.2%	-5.4%	-4.5%
CCCCC[C@H]1CN(Cc2ccccc2)C(=O)[C@@H]1CC(=O)NCc1ccc(OC)cc1	-20.3	2.7%	20.6µM*	16.4µM*	8.3%
COCCn1cc(C(=S)N2CCCCC2)c2ccccc21	-19.2	2.6%	0.4%	u	-4.4%
Cc1cccc(C)c1NC(=S)N=Nc1c(O)n(C)c2ccc(S(=O)(=O)N3CCOCC3)cc12	2.3	8.4%	2.59µM*	4.11µM*	0.6%
CCOc1ccc(C(C)C)cc1S(=O)(=O)N1CCN(C(=O)c2ccco2)CC1	18.4	-3.1%	-15.2%	8.0%	2.0%
CCOC(=O)C1=C(CC)Nc2ccccc2N=C1NC(=O)Nc1ccc(Cl)c(Cl)c1	-73.9*	u	2.91µM*	2.59µM*	u
Cc1ccc(S(=O)(=O)Nc2cccc3c2O[C@H](CN(C)Cc2ccccc2)[C@@H](C)CN([C@H](C)CO)C3=O)cc1	-6.8	19.0%	u	16.4µM*	-5.1%
COc1ccc(C(C(=O)NCc2ccccc2)n2c(=O)c(-c3cc4ccccc4[nH]3)nc3ccccc32)cc1 (stereo unspecified)	6.7	u	u	u	u
CCOc1ccccc1NC(=O)c1cccc(NC(=O)C2CCCC2)c1	u	-2.2%	u	u	-6.8%
CC1(C)CC(=O)C2=C(C1)Oc1nc3ccccc3cc1C2C(C#N)C#N (stereo unspecified)	-93.0*	18.4µM*	2.91µM*	4.11µM*	23.1µM*
CN1C(C(=O)Nc2ccc(OC(F)(F)F)cc2)=CC(c2cccs2)=NS1(=O)=O	-4.0	6.4%	u	3.66µM*	2.0%
CNC(=O)c1ccc(Nc2nnc(C)c3ccccc23)cc1	-20.1	-5.9%	-2.1%	-23.5%	1.2%
CCN1C(=O)c2ccccc2S(=O)(=O)c2ccc(C(=O)NCc3ccc(F)cc3)cc21	x	x	u	23.1µM*	x
CCOc1ccc(C(=O)NCC(=O)Nc2cc(C)ccn2)cc1OCC	u	2.3%	2.4%	23.7%	-1.9%
Cc1cccc(NC(=O)C(=O)NCC(c2cccnc2)N2CCOCC2)c1 (stereo unspecified)	x	x	-19.6%	-28.5%	x
S=C(NCc1ccco1)N1CCN(c2ccc(Cl)cc2)CC1	-7.4	0.4%	-3.6%	23.1µM*	-2.1%
COc1ccc(/C=C2/SC(=S)N(CCCC(=O)Nc3ccccc3C(=O)O)C2=O)cc1	20.0	-2.7%	1.6%	-3.4%	-0.5%
Cc1cccc(NC(=O)c2ccccc2OCC(=O)c2ccccc2)c1	u	-3.7%	u	16.4µM*	5.1%
Cc1ccc2c(=O)cc(C(=O)Nc3cccc(C(F)(F)F)c3)oc2c1C	x	x	-26.9%	u	x
CC1(C)Cc2c(sc3c2C2=NCCN2C=N3)CS1	1.4	-3.1%	-25.6%	16.4µM*	1.2%
SMILES	IL1B secr inh	HT1080-NT tox	DT40 TDP1 CPT	TDP1 cell noCPT	HT1080 IDH1KD tx
Cc1ccc(C)c(OCC(=O)N(Cc2ccccc2)c2c(N)n(Cc3ccccc3)c(=O)[nH]c2=O)c1	7.0	-5.1%	-16.9%	-2.9%	-1.0%
O=C(CN1CCN(Cc2ccccc2)CC1)Nc1ccccc1-c1ccccc1	-22.0	-14.0%	25.9µM*	29.1µM*	-15.8%
Cc1ccc(C)c(CN2C(=O)CSc3ccc(C(=O)NCc4ccc(F)cc4)cc32)c1	x	x	16.4µM*	u	x
COc1ccc(C#Cc2c(-c3ccccc3)n(-c3ccccc3)c3ccc(CO)cc23)cc1	0.0	u	u	u	u
COc1cc2c(cc1OC)CN(C(=O)COc1ccccc1C#N)CC2	-73.6*	-4.1%	20.6µM*	11.6µM*	-22.5%
O=C(C1CCCN(S(=O)(=O)c2cccc3nonc23)C1)N1CCN(c2cccc(C(F)(F)F)c2)CC1 (stereo unspecified)	x	x	14.6µM*	11.6µM*	x
CCCOc1ccc(C2c3c(-c4ccccc4O)n[nH]c3C(=O)N2Cc2ccncc2)cc1OCC (stereo unspecified)	x	x	23.1µM*	-24.2%	x
Cc1ccc(Cl)cc1NC(=O)Nn1cnnc1	12.3	7.5%	-4.4%	17.5%	11.6%
CC1(C(=O)NS(=O)(=O)c2ccc(C#N)cc2)CCN1C(=O)C1(c2ccccc2)CC1 (stereo unspecified)	24.5	19.8%	2.6%	-26.5%	6.1%
Cc1[nH]n(C(N)=S)c(=O)c1N=Nc1ccc([N+](=O)[O-])cc1Cl	20.7	u	u	2.91µM*	0.5%
O=C(NN1C(=O)NC2(CCCCC2)C1=O)c1cccs1	0.0	14.1%	-17.6%	-19.6%	-0.7%
Cc1ccnc(NC(=O)c2cc3ccccc3o2)c1	u	u	-14.3%	-5.7%	u
CC(=O)c1nn(-c2cccc(Br)c2)cc1C(=O)c1ccco1	-5.2	-18.4%	0.2%	-12.9%	2.1%
COc1ccc(CNS(=O)(=O)c2ccc3c(c2)N(C(C)=O)CC(C)S3)cc1 (stereo unspecified)	-2.6	-15.8%	u	9.2µM*	-14.4%
O=C(O)/C=C/c1ccc2ccccc2n1	-71.2*	-23.6%	u	-26.7%	-22.4%
Cc1ccc(S(=O)(=O)N(C)C[C@H]2Oc3ccc(NC(=O)Nc4c(C)noc4C)cc3CC(=O)N([C@@H](C)CO)C[C@@H]2C)cc1	16.3	0.0%	-21.3%	6.7%	10.2%
CCOc1ccccc1C1N=C(c2ccc(OC)cc2)CC(c2ccccc2O)N1 (stereo unspecified)	-14.3	u	20.6µM*	16.4µM*	u
CN(C(=O)Cc1noc2ccccc12)c1ccccc1	19.9	12.9%	-2.4%	-2.8%	15.9%
COc1cc2nc(SCC(=O)NCCc3ccccc3)n(Cc3ccco3)c(=O)c2cc1OC	-1.9	-5.1%	-15.7%	-5.5%	1.9%
CCc1ccc(NC(=S)N(Cc2cccnc2)Cc2ccco2)cc1	-66.6*	-6.0%	u	18.4µM*	2.1%
CCOC(=O)c1cnc(SC)nc1Oc1cccc(NS(=O)(=O)c2ccc(C)cc2)c1	15.8	17.7%	u	16.4µM*	17.6%
Cc1ccc(Nc2nc(NCC3CC3)nc3ccsc23)c(C)c1	u	11.6µM*	3.66µM*	5.8µM*	6.51µM*
